From PubChem BioAssay
The list is not random: actives were taken first. Their share in the collection is about 4.2%.
Mac1 fbg inh: CD11b/CD18-fibrinogen binding inhibition; P05107+P11215; K562 CD11b/CD18 adhesion to fibrinogen, ATPlite luminescence; Mn2+ added to activate the integrin; inhibition, % at 10 µM; hit rate 0.54% among 93,000; AID 1497;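 active means primary inhibition of 50% or more at 10 µM, then 40% or more on retest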
Pyk2 oligo antag: antagonists of human Pyk2 oligomerization; Q14289; Q293 cells, Pyk2 FERM NanoBiT luminescence; active compounds read low; z-score (the deposit names both 25 µM and 10 µM); hit rate 0.83% among 99,000;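 active means Z-score of -3 or lower, scaled per plate to the spread of control and sample wells; inactive means z-score above -3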;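 further: negative z-score means lost luminescence so less FERM oligomerization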
Cav3 T inh: inhibitors of human Cav3.2 T-type calcium channel; O95180; Cav3.2-expressing cells, Fluo-4 calcium fluorescence FDSS; active compounds read low; B-score at 10 µM; hit rate 4% among 100,000; AID 449739;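 active means single-dose well whose peak fluorescence ratio is a statistical outlier from its plate by either plate-standardised score or position-corrected B-score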
Ec RNAP inh: inhibitors of Escherichia coli RNA polymerase; P0A8V2; E. coli RNA polymerase, fluorescence transcription assay; inhibition, %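 (tested at 10 µM)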; hit rate 0.2% among 62,000; AID 559; in the data active means inhibition above about 20%;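 further: 0% = enzyme without compound and 100% = no enzyme blank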
CD11b adhes enh: enhancers of human CD11b/CD18 binding to fibrinogen; K562 CD11b/CD18 adhesion to fibrinogen, ATPlite luminescence; activation, % at 10 µM; hit rate 0.07% among 93,000; AID 1499;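 active means 10 µM primary screen giving 50% or more activity, confirmed by 40% or more on retest at that dose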
* hit, by the source's call; nt = not tested or not shown.

SMILES | Mac1 fbg inh | Pyk2 oligo antag | Cav3 T inh | Ec RNAP inh | CD11b adhes enh
Cc1ccc(-c2cc(-c3ccccc3Cl)c(C#N)c(N)n2)o1 | 1 | -1.4 | -0.46 | -6 | 19
COc1ccc(-c2oc(NC(=O)CCl)c(C#N)c2-c2ccc(OC)cc2)cc1 | -25 | -0.63 | 0.69 | nt | 4
CCCCNC(=O)CN(CCc1ccccc1)S(C)(=O)=O | 3 | 0.4 | -5.3* | nt | -3
CC(C)CCN(C(=O)Nc1ccccc1)C(C)c1cccs1 (configuration not stated) | 11 | 0.52 | -4.8* | nt | 2
COc1cccc([C@@H]2Oc3ccc(Br)cc3C(=O)[C@H]2OC(=O)NC2CCCC2)c1 | nt | nt | -1.1 | nt | nt
CN1C(=O)C2(OCC(COc3ccc(Cl)cc3)O2)c2ccccc21 (configuration not stated) | 16 | -2.4 | -1.6 | 15 | -3
COc1ccc(C2CC(c3cccs3)=NN2C(=S)Nc2ccccc2)cc1OC (configuration not stated) | 0 | nt | nt | nt | 4
COC(=O)C1=CN(C(C)C)C=C(C(=O)OC)C1c1cccc(OC)c1 | -7 | -1.9 | nt | -13 | 4
O=C(O)C(=O)/C(=C\c1cccc2ccccc12)c1ccc2ccccc2n1 | 6 | -0.11 | -5.5* | nt | -6
COc1cccc(NC(=S)NCCC(c2ccccc2)c2ccccc2)c1 | 8 | -0.83 | -6.9* | nt | -9
COc1ccc(C)cc1NC(=O)CSc1nnc(CC(=O)Nc2ccccc2C)n1C | -8 | 0.17 | -0.32 | nt | -6
Cc1n[nH]c(C)c1N1C(=O)c2cccc3c(N4CCCCCC4)ccc(c23)C1=O | 11 | 0.01 | -9.7* | -6 | -5
Cc1nn(-c2cc(N3CCCCC3)ccc2[N+](=O)[O-])c(=O)c2ccccc12 | nt | -3.8* | -0.29 | nt | nt
CCCCCCCCn1c(=O)c(C(=O)OCC)c(O)c2ccccc21 | 18 | 0.81 | -7.4* | nt | -1
Oc1c(Br)cc(Br)cc1/C=N/c1nc2c(s1)CCCC2 | nt | 1.2 | -5.3* | nt | nt
CN(C)c1nc(NCc2ccccc2)nc(SCC(=O)Nc2ccccc2)n1 | -3 | -0.61 | -0.62 | nt | -5
COc1ccccc1N1CCN(C(=O)C2c3ccccc3Oc3ccccc32)CC1 | 72 | -1.3 | -5.8* | 2 | 4
COc1ccc(OC)c(CCNC(=O)CS(=O)(=O)Cc2nc(-c3ccc(C)cc3)oc2C)c1 | nt | 0.41 | -5.9* | 5 | nt
COc1ccc(-c2cnc(SCC(=O)Nc3cc(C)on3)n2Cc2ccco2)cc1 | 5 | -2 | -4.5* | -2 | -1
CC(Nc1ccc(Br)cn1)c1cc(Cl)ccc1O (configuration not stated) | -10 | -3.5* | nt | 8 | -1
CSc1ccc(S(=O)(=O)Nc2ccc(F)cc2)cc1 | 37 | -0.3 | -5.1* | 7 | 1
COc1cc(OC)cc(C(C(=O)NC2CCCCC2)N(C(=O)c2ccno2)c2ccccc2)c1 (configuration not stated) | nt | -3.6* | 0.063 | nt | nt
Cc1c(NC(=O)C2C3C=CC(C3)C2C(=O)O)c(=O)n(-c2ccccc2)n1C (configuration not stated) | -30 | 0.36 | 0.72 | nt | -4
COc1cc(OC)c(-c2c3cc(O)c(=O)cc-3oc3cc(O)c(O)cc23)cc1OC | 22 | nt | nt | nt | 6
O=C(O)c1ccc(CSc2nnc(SCc3ccccc3)s2)cc1 | 2 | -0.52 | -6.6* | nt | -3
SMILES | Mac1 fbg inh | Pyk2 oligo antag | Cav3 T inh | Ec RNAP inh | CD11b adhes enh
Cc1cc2c3c(c1)C1(SCC(=O)N1c1ccc(F)cc1)C(=O)N3C(C)(C)CC2C (configuration not stated) | 6 | -1.9 | -3.4* | nt | 4
CSc1nnc(C)c(=O)n1COC(=O)c1ccc(S(=O)(=O)N2CCCC2)cc1 | 27 | nt | nt | nt | -1
CC1(C)CC2(CC(c3ccccc3)Oc3cc(O)ccc32)NC(=S)N1 (configuration not stated) | -7 | nt | nt | nt | 2
COc1ccc(/C=C2\CCc3ccccc3C2=O)cc1OC | 1 | -0.69 | -1.2 | nt | -4
COc1ccc(CCN(Cc2cc3cccc(C)c3[nH]c2=O)C(=O)NC2CCCCC2)cc1OC | -2 | -0.13 | 0.0062 | nt | 1
CC1=CC(C)(C)N(S(=O)(=O)c2ccc(C)cc2)c2ccccc21 | 52* | -0.82 | -3.9 | nt | -5
CCn1c(SCC(=O)Nc2nccs2)nnc1-c1ccc(S(=O)(=O)N2CCCCCC2)cc1 | 16 | -1.5 | -0.97 | nt | 0
Cc1ccc2nc(-c3ccc(NC(=O)C4CCCO4)cc3)[nH]c2c1 (configuration not stated) | -12 | -0.19 | 0.27 | nt | 2
Cc1ccc(C2CC2C(=O)NNC(=S)Nc2cccc(Cl)c2)cc1 (configuration not stated) | nt | -1.4 | nt | nt | nt
CCn1c(=O)cc(SCC(=O)N2CCN(c3ccccc3F)CC2)c2ccccc21 | -2 | -0.04 | -3.4 | nt | -6
COC(=O)/C(=C\Nc1ccc(Cl)c2ccccc12)c1ncc(C(F)(F)F)cc1Cl | 2 | -3.4* | -0.29 | nt | 1
CCc1ccc(/C=C/C(=O)c2cc(Br)ccc(=O)c2O)cc1 | 74* | -1.1 | -3.5 | nt | -6
COc1ccc(-n2c(Cc3cccn3C)nnc2SCC(=O)Nc2ccc3c(c2)OCCO3)cc1 | 50 | nt | -10* | 0 | -6
C#CCn1c(S(=O)(=O)Cc2ccccc2Cl)nc(-c2ccccc2)c1-c1ccccc1 | 10 | -3.5* | -7.2* | nt | -3
C=C1CCN([C@H](C(=O)NCc2ccc(Cl)cc2)C(C)C)S(=O)(=O)c2ccccc21 | nt | nt | -0.95 | nt | nt
CC(Sc1nc2ccccc2n1C)C(=O)NC(c1ccccc1)c1ccccc1 (configuration not stated) | nt | -4* | -9.3* | nt | nt
Cc1c(CN(C)C)c2c(n1C)C(=O)c1ccc(Br)cc1-2 | -9 | 0.7 | 0.84 | 1 | -3
CCn1c(C)nc2cc(-c3nnc(-c4c(-c5ccccc5)noc4C)o3)ccc21 | 0 | -3.1* | 1.6 | 5 | -5
O=c1c([N+](=O)[O-])cc(C(F)(F)F)cn1Cc1c(Cl)cccc1Cl | nt | 0.15 | nt | nt | nt
CP(C)(=O)CCP(=O)(c1ccccc1)c1ccccc1 | -2 | nt | nt | nt | 1
c1ccc(Cc2nc3ccccc3n2Cc2ccccc2)cc1 | 11 | -0.49 | -4.3* | nt | 0
O=C(CCSc1ccc(Cl)cc1)N1CCN(c2ncccn2)CC1 | 13 | 1.6 | -4.7* | 4 | 1
O=S(=O)(Nc1nc2ccccc2nc1Nc1ccc2c(c1)OCO2)c1ccc(F)cc1 | 48 | nt | nt | nt | -7
CC(NS(=O)(=O)c1ccc(CCC(=O)NCc2cccnc2)cc1)c1ccccc1 (configuration not stated) | -6 | 0.7 | 1.1 | nt | -1
CC(=O)C1=C(C)Nc2ncnn2C1c1ccccc1OCc1ccccc1 (configuration not stated) | -5 | -3.1* | 0.83 | 12 | -4
